The panel holds about 83,000 compounds, 20% with a hit somewhere; the sample as a whole holds those more often.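 Note: values are percent growth. 100 is the growth of untreated cells, values between 100 and 0 indicate rising inhibition; between -100 and 0 indicates cell death.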 Values without a mark were called inactive. The source made the active and inactive calls. Rule for the calls: active = growth percent below 10; inactive = the rest.

The test has as its system HL-60(TB) leukemia. Nature of the test: NCI-60 one-dose screen, 48 h (100 = growth as untreated, 0 = no growth, -100 = all killed). Conditions: 10 µM unless noted.
As to `CC(=O)c1cc(O)ccc1O`, the growth is 62.1%.
On to `O=C(c1c[nH]c2ccccc12)c1n[nH]c(=S)n1-c1ccc([N+](=O)[O-])cc1`, for which the growth is 61.4%.
Take `Cc1ccc2nc(NC(=O)CSc3nc(-c4ccccc4)c(C#N)c(=O)n3Cc3ccccc3)sc2c1`: the growth is 100%.
On to `CC1(C)CCC(S(=O)(=O)c2ccc3c(c2)/C(=N\O)c2cc(S(=O)(=O)N4CCN(c5ccc(F)cc5O)CC4)ccc2-3)CC1`, for which the growth was -70.7% (active).
Next, `O=C(Cc1ccccc1)NNc1nc(Cl)nc(N2CCN(C(c3ccccc3)c3ccccc3)CC2)n1`: 58.2%; `COc1cnc2c(c1)C(=O)c1c-2n(CCCBr)c(=O)c2cc([N+](=O)[O-])ccc12`: 5.74% (active); `c1ccc(-c2oc(-c3ccccc3)c3ccccc23)cc1`: 109%.
For `O=C(c1cccc(N2CCOCC2)n1)c1c[nH]c2ccccc12`, the growth was 98.9%.
Next, `Cc1[nH]nc2c1C(c1cnn(C)c1)C(C#N)=C(N)O2` (stereo not given): 99.5%; `COc1ccc2cc(-c3ccnc4c(N=Nc5ccc(Cl)cc5)c(N)nn34)ccc2c1`: 98.8%.
`COc1ccc2c(c1)OC1=C(C(=O)OC1)C2c1cc(OC)c2c(c1)OCO2` (stereo not given): the growth is -13% (active).
Take `NC(=S)N=Nc1c(O)c2ccccc2c2ccccc12`: the growth was 100%.
As to `NC(N)=N/N=C/c1ccc(-c2ccc(-c3cc(Cl)cc(Cl)c3)s2)cc1`, the growth was 24.9%.
Regarding `O=C1C=CC(=CC=C2C=CN(CCCCCCCCCCCO)C=C2)C=C1`, the growth is 4.05% (active).
As for `COc1ccc(Cn2cc3c(c2-c2cc(OC)c(OC)c(OC)c2)CCc2cnoc2-3)cc1`, the figure is 0.149% (active).
Take `COc1ccc2c(CCc3ccc(Cl)cc3)c3[n+](cc2c1OC)CCc1cc2c(cc1-3)OCO2`: the growth was 10%.
Regarding `CC(=O)CSC(C)=O`, the growth is 102%.
As for `COc1cc2c(cc1NC(=O)C(Cl)Cl)-c1ccc(NC(=O)C(Cl)Cl)cc1C2`, the figure is -14.5% (active).
As for `COc1ccc(C2CC(c3ccc4c(c3)OCO4)=NN2C=O)cc1` (stereo not given), the figure is 106%.
`CCCc1cc(=O)oc2c3c(c4c(c12)OC(C)(C)CC4)OC(C)[C@H](C)[C@@H]3O` (stereo not given in full): the growth is 109%.
Take `O=C1Nc2ccccc2C2c3cccn3-c3ccccc3N12` (stereo not given): the growth is 86.1%.
Next, `COc1ccc(Cn2nc(-c3ccccc3)c3c2CCc2cnoc2-3)cc1`: 69.4%; `COc1ccc(-c2nc3sccn3c2/C=C/C(=O)c2c[nH]c3ccccc23)cc1`: 117%.
As for `CCN1C(=O)N(CC)C2C1NN=c1s/c(=C3\C(=O)N(CCC(C)C)c4ccccc43)c(=O)n12` (stereo not given), the figure is -38.2% (active); as for `COc1ccc(OCC(O)CN2CCN(c3ccc(Cl)cc3)CC2)cc1` (stereo not given), 105%.
As for `Cc1cc2ccccn2c1C(=O)c1ccc(C(=O)c2ccccc2)cc1`, the growth was -14.6% (active).
For `Cc1sc2ncn(CC(=O)Nc3ccc(S(N)(=O)=O)cc3)c(=O)c2c1C`, the growth was 103%.
Consider `C=C(C)[C@@H]1CC[C@]2(C)[C@H](C=CC3=C4C[C@@](C)(CO)CC[C@]4(C)CC[C@]32C)[C@@]1(C)CCCN`, for which the growth was -58% (active).
For the compound `O=c1[nH]c2c(ccc3cnccc32)c2c1CCC2`, the growth was 13.4%.
For the compound `C[C@H](CCCC(=O)NCC#CCN1CCN(C)CC1)[C@H]1CC[C@H]2[C@@H]3CC[C@@H]4CC(=O)CC[C@]4(C)[C@H]3CC[C@]12C`, the growth is 94.3%.
As for `CCCCCCCCCCCCCC[n+]1ccc(C(N)=O)cc1`, the figure is -50.6% (active).
As to `CCN1C(=O)N(c2ccccc2)C2NC(=S)N(/N=C/C=C/c3ccccc3)C21` (stereo not given), the growth is -26.4% (active).
In the case of `CC1(C)OC2OC3C(CN)OC(c4ccccc4)OC3C2O1` (stereo not given), the growth was 49.3%.
Consider `O=C(CCCCNC(=O)c1cc(=O)c(O)co1)Nc1ccccc1`, for which the growth was 54.7%.
For `CC(=O)c1c(C)nc2ccccc2c1/C=C/c1cccc(C)c1`, the growth is 28.2%.
On to `CCOC(=O)c1sc2nc(-c3cccc(OC)c3)nc(N3CCOCC3)c2c1C`, for which the growth is 101%.
For `CCCCCCCCCCCCCCCCCC1=NC(C)(C)CN1CC(C)O` (stereo not given), the growth was 61%.
In the case of `N[C@@H]1CCC[C@H]1NCCCCN1C(=O)c2cccc3cccc(c23)C1=O`, the growth is 91.1%.
`C=CCn1c(SCC(=O)Nc2ccc(C(=O)/C=C/c3ccc(OC)cc3)cc2)nnc1-c1ccc(OC)c(OC)c1`: the growth is 58.5%.
Turning to `COC(=O)[C@]12CC[C@@H](C)[C@H](C)[C@@H]1C1=CC[C@@H]3[C@@]4(C)C(C=O)=C[C@@](C)(COC(C)=O)C4=CC[C@@]3(C)[C@]1(C)CC2`, the growth was -53.1% (active).

The values are drawn from PubChem BioAssay (NCI).
